Data on 20 molecules can be found in PubChem BioAssay.

A number with no mark means an inactive call. For some of these results: Potency and affinity values are given separately. Active and inactive are the calls of the source. Unless noted, how the calls were made is not given here.

Test [1] can be described thus: antimalarial activity against Dd2 strain (AID 2302;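 active means growth inhibition above 50% at the single 2 µM test dose, taken to imply half-maximal potency below 2 µM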;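 further: 0% = DMSO untreated growth and 100% = chloroquine plus artemisinin killed control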). Conditions: P. falciparum Dd2 in RBCs, LDH growth readout, 72 h; at 2 µM; active compounds read high.
Test [2] is described as follows: HepG2 cytotoxicity, primary screen, cytotoxicity control for P. falciparum antimalarial project, cell-based, ATP luminescence (AID 2303;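 active means inhibition above 50%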;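 further: 0% = DMSO wells and 100% = digitonin-killed cells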). Conditions: HepG2 viability, 24-48 h, at 10 µM, active compounds read high.
Test [3] concerns the target L-lactate dehydrogenase (Plasmodium falciparum (isolate CDC / Honduras)) (UniProt Q27743). Briefly: PfLDH activity inhibition – cell lysate, 3D7 strain, counter-screen for P. falciparum growth inhibition project (AID 2304).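 Further: 0% = vehicle and 100% = reference inhibitor.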 Conditions: P. falciparum 3D7 crude extract, LDH APAD/NBT absorbance; at 2 µM; active compounds read high.
Test [4] can be described thus: inhibition of 3D7 malaria parasite growth – strain 3D7 (AID 2306).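 Further: 0% = DMSO wells and 100% = chloroquine plus artemisinin control wells.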 Conditions: P. falciparum 3D7 erythrocytic growth, LDH absorbance, 72 h; at 2 µM; active compounds read high.
Test [5] deals with Calcium-dependent protein kinase 1 (Plasmodium falciparum (isolate 3D7)) (UniProt P62344). The test is described as follows: PfCDPK1 kinase inhibitors, biochemical, TCAMS library (AID 1159585; cut-off not given, nearly all actives have IC50 up to about 0.98 µM;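 further: inhibitors leave more ATP so luminescence rises with inhibition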). Conditions: recombinant PfCDPK1, Kinase-Glo ATP depletion luminescence.
Test [6] addresses Plasmodium falciparum protein kinase 6 (PK6, PF3D7_1337100) (UniProt Q8IDW1). The test is described as follows: PfPK6 kinase inhibitors, biochemical, TCAMS library (AID 1159586). Conditions: recombinant PfPK6, Kinase-Glo ATP depletion luminescence.
In test [7] the target is Protein kinase 7 (PK7), Plasmodium falciparum 3D7 (PF3D7_0213400) (UniProt Q7YTF7). The test is described as follows: inhibition of Plasmodium PK7 catalytic activity – biochemical, TCAMS antimalarial set, Kinase-Glo luminescence (AID 1159587). Conditions: recombinant PfPK7, Kinase-Glo ATP depletion luminescence.
For test [8], the target named is Calcium-dependent protein kinase 4 (Plasmodium falciparum (isolate 3D7)) (UniProt Q8IBS5). The test is described as follows: PfCDPK4 kinase inhibitors, biochemical, TCAMS library (AID 1159588; cut-off not given, nearly all actives have IC50 up to about 0.91 µM). Conditions: recombinant PfCDPK4, Kinase-Glo ATP depletion luminescence.
Calcium-dependent protein kinase 4 (Plasmodium falciparum (isolate 3D7)), sequence (Q8IBS5 whole entry, looked up): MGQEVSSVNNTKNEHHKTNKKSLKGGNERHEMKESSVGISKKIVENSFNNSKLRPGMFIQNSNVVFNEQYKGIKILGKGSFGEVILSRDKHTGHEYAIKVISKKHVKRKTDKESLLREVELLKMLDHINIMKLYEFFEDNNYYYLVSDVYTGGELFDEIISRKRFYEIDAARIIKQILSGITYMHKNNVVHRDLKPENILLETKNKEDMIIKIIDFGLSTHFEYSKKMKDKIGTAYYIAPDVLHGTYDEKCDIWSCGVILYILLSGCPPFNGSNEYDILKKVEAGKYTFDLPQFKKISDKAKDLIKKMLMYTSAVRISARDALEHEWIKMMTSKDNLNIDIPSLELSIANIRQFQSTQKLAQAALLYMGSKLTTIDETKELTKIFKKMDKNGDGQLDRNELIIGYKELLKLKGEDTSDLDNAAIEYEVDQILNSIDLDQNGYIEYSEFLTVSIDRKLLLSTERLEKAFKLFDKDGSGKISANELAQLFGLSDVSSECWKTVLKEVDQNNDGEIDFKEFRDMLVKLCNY

Calcium-dependent protein kinase 1 (Plasmodium falciparum (isolate 3D7)), sequence (P62344 whole entry, looked up): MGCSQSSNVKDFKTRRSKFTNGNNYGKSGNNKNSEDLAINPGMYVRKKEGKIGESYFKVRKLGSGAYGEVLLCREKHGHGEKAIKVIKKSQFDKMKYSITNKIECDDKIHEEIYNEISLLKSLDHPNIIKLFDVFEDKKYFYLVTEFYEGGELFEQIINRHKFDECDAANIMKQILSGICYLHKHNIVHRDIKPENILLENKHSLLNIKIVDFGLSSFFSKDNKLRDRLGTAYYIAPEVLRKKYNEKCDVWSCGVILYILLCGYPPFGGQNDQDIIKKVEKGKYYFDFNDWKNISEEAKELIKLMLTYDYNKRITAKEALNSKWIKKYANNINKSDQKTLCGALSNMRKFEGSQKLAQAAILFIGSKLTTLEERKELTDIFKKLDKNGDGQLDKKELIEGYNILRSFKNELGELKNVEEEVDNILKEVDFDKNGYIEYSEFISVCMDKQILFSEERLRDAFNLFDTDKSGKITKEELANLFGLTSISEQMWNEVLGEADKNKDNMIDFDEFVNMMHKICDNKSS
L-lactate dehydrogenase (Plasmodium falciparum (isolate CDC / Honduras)), sequence (Q27743 whole entry, looked up): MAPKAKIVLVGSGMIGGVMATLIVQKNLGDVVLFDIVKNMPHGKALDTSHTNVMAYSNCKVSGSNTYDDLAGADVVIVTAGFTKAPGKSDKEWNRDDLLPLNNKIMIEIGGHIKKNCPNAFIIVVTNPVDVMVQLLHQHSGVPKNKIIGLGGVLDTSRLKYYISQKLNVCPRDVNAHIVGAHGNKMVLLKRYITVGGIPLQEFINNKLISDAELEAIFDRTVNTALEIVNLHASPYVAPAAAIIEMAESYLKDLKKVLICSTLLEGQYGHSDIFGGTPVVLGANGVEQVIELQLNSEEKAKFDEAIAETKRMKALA
Protein kinase 7 (PK7), Plasmodium falciparum 3D7 (PF3D7_0213400), sequence (Q7YTF7 1-343): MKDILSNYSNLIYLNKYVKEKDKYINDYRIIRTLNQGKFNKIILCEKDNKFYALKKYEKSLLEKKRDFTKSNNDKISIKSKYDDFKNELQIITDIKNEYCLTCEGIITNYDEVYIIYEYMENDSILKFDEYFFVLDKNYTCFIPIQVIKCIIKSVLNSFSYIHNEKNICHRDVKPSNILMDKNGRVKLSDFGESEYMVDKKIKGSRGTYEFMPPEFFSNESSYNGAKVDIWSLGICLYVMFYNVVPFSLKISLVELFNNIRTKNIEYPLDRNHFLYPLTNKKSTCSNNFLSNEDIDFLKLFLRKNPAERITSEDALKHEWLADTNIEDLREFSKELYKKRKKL
Plasmodium falciparum protein kinase 6 (PK6, PF3D7_1337100), sequence (Q8IDW1 1-305): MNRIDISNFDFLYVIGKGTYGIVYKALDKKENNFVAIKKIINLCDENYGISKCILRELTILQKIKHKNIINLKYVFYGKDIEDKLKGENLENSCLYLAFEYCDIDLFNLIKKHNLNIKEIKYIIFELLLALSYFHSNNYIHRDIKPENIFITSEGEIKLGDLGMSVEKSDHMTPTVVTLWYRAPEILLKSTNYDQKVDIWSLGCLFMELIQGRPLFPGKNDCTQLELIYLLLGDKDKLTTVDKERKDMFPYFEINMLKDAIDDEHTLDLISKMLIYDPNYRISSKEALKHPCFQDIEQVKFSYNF

`CCCNCc1ccc(-c2ccc(CN(CC3CCCO3)C(=O)COc3ccccc3Cl)cc2)nc1` (stereo not given): the growth inhibition in test [1] was 11%; in test [4], 89% (active). Further, the values for the inhibition in test [2] and in test [3] were 5% and -3%, respectively. The outcome in test [5], in test [6], in test [7] and in test [8] was inactive.
For `CN1CCC(NCc2cccc(-c3cnc(NCc4ccccc4)nc3)c2)CC1`, the growth inhibition in test [1] is 67% (active); in test [4] it was 102% (active). Besides, the inhibition is 12% in test [2] and 4% in test [3]. Also, the outcome in test [5], in test [6], in test [7] and in test [8] was inactive.
Take `CC1(C)[C@H]2C=C(CN3CCC(NC(=O)Nc4ccc(Cl)c(Cl)c4)CC3)[C@@H]1CC2`: the growth inhibition was 33% in test [1] and 101% (active) in test [4]. In addition, the inhibition is 28% in test [2] and 2% in test [3]. Moreover, the result in test [5], in test [6], in test [7] and in test [8] was inactive.
As to `CC(C)CCCC(C)(C)NC[C@@H](O)[C@H](Cc1ccccc1)NC(=O)c1cc(NC(C)C)cc(N2CCCCS2(=O)=O)c1F`, the values for the growth inhibition in test [1] and in test [4] were 99% (active) and 98% (active), respectively. Also, the figures for the inhibition in test [2] and in test [3] were 11% and -3%, respectively. Moreover, the result in test [5], in test [6], in test [7] and in test [8] was inactive.
Consider `COc1cc(F)c2ncc(Cl)c(CCN3CCC(NCc4ccc5c(c4)NC(=O)CS5)CC3)c2c1`, for which the results for the growth inhibition in test [1] and in test [4] were 85% (active) and 100% (active), respectively. Further, the figures for the inhibition in test [2] and in test [3] were 27% and -6%, respectively. Besides, the outcome in test [5], in test [6], in test [7] and in test [8] was inactive.
Regarding `CC1CCN(c2nc(C(=O)NCCc3ccc(Cl)c(Cl)c3)c(C(C)C)s2)CC1`, the growth inhibition is 38% in test [1] and 88% (active) in test [4]. The inhibition is -3% in test [2] and 3% in test [3]. The outcome in test [5], in test [6], in test [7] and in test [8] was inactive.
Take `CN(C)CC1CCCN1Cc1ccccc1-c1cnn(C)c(=O)c1Oc1ccc(F)cc1` (stereo not given): the figures for the growth inhibition in test [1] and in test [4] were 19% and 91% (active), respectively. Moreover, the inhibition is 29% in test [2] and 2% in test [3]. Further, the outcome in test [5], in test [6], in test [7] and in test [8] was inactive.
As to `COCCCNC(=O)c1ccc(O)c(-c2cc(Cl)cc(Cl)c2)c1`, the values for the growth inhibition in test [1] and in test [4] were 34% and 94% (active), respectively. In addition, the results for the inhibition in test [2] and in test [3] were 22% and -7%, respectively. Further, the result in test [5], in test [6], in test [7] and in test [8] was inactive.
Consider `O=C(Nc1ccc2c(c1)CN(Cc1ccc(N3CCCC3)o1)CCC2)c1ccoc1`, for which the figures for the growth inhibition in test [1] and in test [4] were 76% (active) and 89% (active), respectively. Besides, the results for the inhibition in test [2] and in test [3] were 4% and -3%, respectively. For the same molecule, the result in test [5], in test [6], in test [7] and in test [8] was inactive.
On to `Cc1ccc(-c2ccn(Cc3cccc(OCc4ccccc4)c3)n2)cn1` (tested in a mixture with another compound), for which the growth inhibition is 64% (active) in test [1] and 82% (active) in test [4]. Besides, the figures for the inhibition in test [2] and in test [3] were -4% and 0%, respectively. For the same molecule, the result in test [5], in test [6], in test [7] and in test [8] was inactive.
In the case of `O=C1CN(C(=O)CCC2CCCC2)C(c2ccc(F)cc2)c2cc(F)ccc2N1` (stereo not given), the growth inhibition was 75% (active) in test [1] and 100% (active) in test [4]. Also, the inhibition is 12% in test [2] and -5% in test [3]. Further, the outcome in test [5], in test [6], in test [7] and in test [8] was inactive.
With `COC(=O)c1cccc(CNCc2cccc(-c3ccc(-c4nc5ccccc5[nH]4)cc3)c2)c1`, the figures for the growth inhibition in test [1] and in test [4] were 51% (active) and 99% (active), respectively. Besides, the results for the inhibition in test [2] and in test [3] were -3% and 4%, respectively. Also, the outcome in test [5], in test [6], in test [7] and in test [8] was inactive.
As to `CC(=O)c1ccc(-c2ccccc2)s1`, the growth inhibition in test [1] was 2%; in test [4], 92% (active). Besides, the inhibition in test [2] is -2%; in test [3], 8%. Also, the outcome in test [5], in test [6], in test [7] and in test [8] was inactive.
Regarding `COc1cccc(CCc2c(CCNCCCCCCNCCc3ccccc3)ccc(OC)c2OC)c1`, the growth inhibition in test [1] was 69% (active); in test [4], 100% (active). Besides, the values for the inhibition in test [2] and in test [3] were 100% (active) and 6%, respectively. In addition, the result in test [5], in test [6], in test [7] and in test [8] was inactive.
As to `Cc1[nH]c(C)c(-c2ccc(-c3cccc(Cl)c3)nc2)c(=O)c1Br`, the growth inhibition in test [1] and in test [4] was 96% (active) in each case. The inhibition was 10% in test [2] and 3% in test [3]. Further, the result in test [5], in test [6], in test [7] and in test [8] was inactive.
`CN1CCCC(CN2CCN(Cc3cccc(-c4ccc(-c5nc6ccc(F)cc6[nH]5)cc4)c3)CC2)C1` (stereo not given): the figures for the growth inhibition in test [1] and in test [4] were 100% (active) and 101% (active), respectively. The inhibition is 78% (active) in test [2] and -1% in test [3]. The outcome in test [5], in test [6], in test [7] and in test [8] was inactive.
With `COc1cc(Cc2cnc(N)nc2N)ccc1OCc1ccc(NC(C)=O)cc1`, the growth inhibition in test [1] was 0%; in test [4] it was 98% (active). The results for the inhibition in test [2] and in test [3] were 9% and -6%, respectively. Also, the outcome in test [5], in test [6], in test [7] and in test [8] was inactive.
As for `COc1ccccc1CCNc1nc(C)cc(N[C@@H](CC(C)C)C(=O)NCCc2ccccc2)n1`, the growth inhibition in test [1] is 81% (active); in test [4] it was 97% (active). For the same molecule, the inhibition was 12% in test [2] and -2% in test [3]. The result in test [5], in test [6], in test [7] and in test [8] was inactive.
As to `Cc1cccc2[nH]c(-c3ccc(-c4ccc(CNC(C)C)cc4)cc3)nc12`, the growth inhibition is 62% (active) in test [1] and 99% (active) in test [4]. Also, the inhibition in test [2] is 12%; in test [3] it was 0%. Also, the result in test [5], in test [6], in test [7] and in test [8] was inactive.
In the case of `COc1ccc(Nc2cc(C)nc(Nc3ccc(NC(C)=O)cc3)n2)cc1`, the results for the growth inhibition in test [1] and in test [4] were 31% and 98% (active), respectively. Moreover, the inhibition in test [2] was 16%; in test [3] it was -1%. For the same molecule, the outcome in test [5], in test [6], in test [7] and in test [8] was inactive.
